HepG2 tox-1 = counter-screen for TGF-b inhibitors: cytotoxicity in HepG2 cells | HepG2 CAGA-GFP viability, ATP luminescence, 18 h | Potency, µM (series often up to 46.1 µM), hits mostly cytotoxic | hit rate 0.76% among 410,000 | AID 588856
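HepG2 CAGA-GFP cells (1000/well, DMEM with 1% FBS) received compound, then TGF-beta at 500 pg/mL final, and were incubated 18 hours at 37 degrees C. Viability was read by CellTiter-Glo luminescence. Media-only wells were set as complete cell-killing and DMSO as no toxicity.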
TGFb inhibitor = TGF-b pathway inhibition. HepG2 CAGA-GFP TGF-b/SMAD3 reporter, GFP fluorescence, 18 h; TGF-beta stimulated, 500 pg/mL final. Potency, µM (highest dose often 46.1 µM), actives largely listed as inhibitors. hit rate 1.2% among 410,000. AID 588855; further: nearly all actives have a fitted effect of over 65% in size
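Inhibition of TGF-beta-driven CAGA-GFP reporter expression in HEPG2 cells is measured by cellular GFP fluorescence after 18 h stimulation with 500 pg/mL recombinant TGF-beta in 1% FBS medium at 37 degrees C.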
S2 tox = reduces viability in counter-screen for ATXN expression inhibitors | S2 cells (HEK-293 line with an ATXN2-luciferase reporter) viability, CellTiter-Fluor protease fluorescence, 24 h | Potency, µM (doses to about 56.7 µM), actives largely listed as cytotoxic | hit rate 0.49% among 400,000 | AID 651635; further: nearly all actives have a fitted effect of over 40% in size
ATXN2 expr inh = ATXN2 expression inhibition; HEK-293 ATXN2-luciferase reporter, luminescence, 24 h; Potency, µM (titrated, usually from 57 µM), usual class: inhibitors; hit rate 0.72% among 360,000; AID 1745845; further: nearly all actives have a fitted effect of over 55% in size
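qHTS (up to 57 uM final) was run with 24 h compound exposure of reporter cells at 37 °C. Each well was multiplexed: SteadyGlo luminescence measured ATXN2-luciferase expression after a fluorogenic Gly-Phe-AFC viability readout (25 uM final).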
TGFb confirm = TGF-b pathway inhibition, cherry-pick retest | hit rate 63% among 1,600 | shares compounds with TGFb inhibitor | HepG2 CAGA-GFP TGF-b reporter, GFP fluorescence, 18 h; cells stimulated with TGF-beta, 500 pg/mL | Potency, µM (doses to about 46.1 µM), hits mostly inhibitors; further: nearly all actives have a fitted effect of over 65% in size
HepG2 tox-2 = HepG2 cytotoxicity, TGF-b inhibitor counterscreen | shares compounds with TGFb inhibitor | hit rate 27% among 1,600 | HepG2 CAGA-GFP viability, ATP luminescence, 18 h; cells stimulated with TGF-beta, 500 pg/mL | AID 720535 | Potency, µM (highest dose often 46.1 µM), hits mostly inhibitors; further: nearly all actives have a fitted effect of over 70% in size
CCL64 TGFb inh = TGF-b inhibition, CCL64 orthogonal assay; CCL64 CAGA-GFP reporter, TGF-b stimulated, GFP fluorescence, 18 h; AID 720536; Potency, µM (highest dose often 46.1 µM), usual class: inhibitors; hit rate 41% among 1,600; shares compounds with TGFb inhibitor; further: nearly all actives have a fitted effect of over 65% in size
TGFb COP inh = blocks TGF-b signaling in HepG2 COP reporter | shares compounds with TGFb inhibitor | HepG2 COP-GFP TGF-b reporter, GFP fluorescence, 18 h; cells stimulated by added recombinant TGF-beta | Potency, µM (top dose mostly 46.1 µM), most hits filed as inhibitors | hit rate 3% among 1,600; further: nearly all actives have a fitted effect of over 70% in size
Large screens that a line does not name were inactive (follow-up assays come after a bar, where shown); ! = not active in a repeat. In the library only some 2.3% were active in any assay of this set; here they are far more common. The call rests on the fitted dose curve; in most records, active means well fitted curve in the direction sought with a large enough effect; inconclusive means small, poorly fitted or top-dose-only effect, or another doubt; inactive means no such curve, though single readings can be large; an effect the other way counts as inactive or inconclusive.

CCOC(=O)C(C)N1C(=O)S/C(=C\c2ccc(-c3ccccc3C(=O)O)o2)C1=O (stereo not drawn)	none (no result: ATXN2 expr inh)
CC(C)(C)OC(=O)[C@H](Cc1ccccc1)NC(=O)c1[nH]cnc1C(=O)Nc1cccc(Cl)c1	TGFb inhibitor 10µM, S2 tox 32µM, ATXN2 expr inh inconclusive | TGFb confirm 21µM | HepG2 tox-2 18µM | CCL64 TGFb inh inconclusive | TGFb COP inh inactive
Cn1cnnc1Sc1ccc(/C=C/C(=O)c2ccc(O)cc2)cc1[N+](=O)[O-]	TGFb inhibitor inconclusive, S2 tox 7.1µM (no result: ATXN2 expr inh) | TGFb confirm 2.6µM | HepG2 tox-2 9.2µM | CCL64 TGFb inh 23µM | TGFb COP inh inconclusive
CCC1Nc2ncnc(N3CCc4ccccc4C3)c2N(Cc2ccc(Br)cc2)C1=O (stereo not drawn)	TGFb inhibitor 13µM, S2 tox inconclusive, ATXN2 expr inh inconclusive | TGFb confirm 18µM | HepG2 tox-2 18µM | CCL64 TGFb inh inactive | TGFb COP inh inactive
Cc1ccc(-c2nc3sc(CCNC(=O)c4ccc(F)c(F)c4)c(C)n3n2)cc1	none
Cc1ccc(NC(=O)c2nc[nH]c2C(=O)NCCCNC(=O)c2[nH]cnc2C(=O)Nc2ccc(C)cc2)cc1	TGFb inhibitor inconclusive | TGFb confirm inconclusive | HepG2 tox-2 inconclusive | CCL64 TGFb inh inconclusive | TGFb COP inh inconclusive
Cc1cc(C2=NNC(=NC3CCCCC3)SC2)c(C)n1-c1c(C)n(C)n(-c2ccccc2)c1=O	S2 tox inconclusive (no result: ATXN2 expr inh)
COc1cccc(NC(=O)Nc2nc(SC)ns2)c1	TGFb inhibitor inconclusive
COc1ccc(Nc2cc(C)c3cc(NC(=O)c4cc(OC)cc(OC)c4)ccc3n2)cc1	TGFb inhibitor inconclusive, ATXN2 expr inh inconclusive (no result: S2 tox)
COc1cccc(/C=N/Nc2ncnc(Cl)c2N)c1O	TGFb inhibitor 7.1µM, S2 tox 11µM, ATXN2 expr inh inconclusive | TGFb confirm inconclusive | HepG2 tox-2 12µM | CCL64 TGFb inh 5.2µM | TGFb COP inh inactive
Cc1cccc(CCNC(=O)c2cccc3c2C(=O)N(C2CCCCC2)C3)c1	TGFb inhibitor 12.6µM | TGFb confirm 14.6µM | HepG2 tox-2 inactive | CCL64 TGFb inh inconclusive | TGFb COP inh inactive
CCSc1nsc(NC(=O)Nc2cccc(F)c2)n1	TGFb inhibitor 7.08µM, S2 tox inconclusive, ATXN2 expr inh inconclusive | TGFb confirm 7.31µM | HepG2 tox-2 6.51µM | CCL64 TGFb inh inconclusive | TGFb COP inh inactive
Cc1ccc(NC(=O)CN2CCC(Cc3ccccc3)CC2)cc1S(=O)(=O)N(C)C	TGFb inhibitor 15.8µM | TGFb confirm 13µM | HepG2 tox-2 inconclusive | CCL64 TGFb inh inconclusive | TGFb COP inh inactive
NC1=NC[C@H](Cc2ccc(O)cc2)N1CCc1cc(C(F)(F)F)cc(C(F)(F)F)c1	TGFb inhibitor 1.1µM | TGFb confirm inactive | HepG2 tox-2 inactive | CCL64 TGFb inh inactive | TGFb COP inh inactive
Cc1nc(NCc2cccc3c2OCO3)sc1-c1ccn(CC2CCCN(C)C2)n1 (stereo not drawn)	none (no result: HepG2 tox-1, TGFb inhibitor, ATXN2 expr inh)
CC(C)(C)n1ncc2c(=O)n(Cc3ccc(C#N)cc3F)cnc21	none (no result: S2 tox, ATXN2 expr inh)
CCCN(CCC)C(=O)CSc1nc2n[nH]c(C)c2c(=N)n1-c1ccc(OC)cc1	none
CC1CN(CCNC(=O)C2CCCc3c2[nH]c2ccccc32)Cc2ccccc2O1 (stereo not drawn)	none (no result: HepG2 tox-1, TGFb inhibitor, ATXN2 expr inh)
COCc1cc(S(=O)c2ccc(Cl)cc2)nc(C)n1 (stereo not drawn)	TGFb inhibitor inconclusive, S2 tox inconclusive | TGFb confirm inconclusive | HepG2 tox-2 inconclusive | CCL64 TGFb inh 7.3µM | TGFb COP inh inactive
CC1COC2(CCN(c3nc(=O)c4cc(C(F)(F)F)cc([N+](=O)[O-])c4s3)CC2)O1 (stereo not drawn)	none (no result: HepG2 tox-1, TGFb inhibitor, S2 tox)
CN(C)C(=O)c1ccc(-c2cc3onc(-c4ccccc4)c3c(=O)n2C)cc1	TGFb inhibitor inconclusive | TGFb confirm inactive | HepG2 tox-2 inactive | CCL64 TGFb inh inactive | TGFb COP inh inactive
Cc1oc2c(c1C(=O)N1CCC(C)CC1)C(=O)c1ccccc1C2=O	HepG2 tox-1 5.01µM, TGFb inhibitor 3.98µM, S2 tox 17.8µM, ATXN2 expr inh 25.1µM | TGFb confirm 3.66µM | HepG2 tox-2 5.8µM | CCL64 TGFb inh 11.6µM | TGFb COP inh 20.6µM
Cc1ccc2nc(-c3ccccn3)c(Nc3ccccc3C)n2c1	TGFb inhibitor 3.2µM, S2 tox inconclusive, ATXN2 expr inh 4.5µM! | TGFb confirm 8.2µM | HepG2 tox-2 inconclusive | CCL64 TGFb inh inconclusive | TGFb COP inh inactive
Cc1ccc(NS(=O)(=O)c2ccc3c(c2)CC(C)N3C(=O)C2CCC2)cc1Cl (stereo not drawn)	TGFb inhibitor inconclusive, ATXN2 expr inh inconclusive
COC(C(=O)NNS(=O)(=O)c1ccccc1[N+](=O)[O-])c1ccccc1 (stereo not drawn)	none
COc1cc(C(CCN2CCCC2)c2c(OC)cc(OC)c3c2OC(=O)CC3c2ccc(N(C)C)cc2)cc(OC)c1OC (stereo not drawn)	none (no result: S2 tox, ATXN2 expr inh)
Cc1ccc(S(=O)(=O)N2CCOCC2)cc1C(=O)Nc1nc(-c2ccccn2)cs1	TGFb inhibitor inconclusive, S2 tox inconclusive, ATXN2 expr inh inconclusive | TGFb confirm 9.2µM | HepG2 tox-2 inconclusive | CCL64 TGFb inh inconclusive | TGFb COP inh inactive
COc1ccc(NC(=O)[C@@H]2CC=C[C@@H]3CCN(Cc4ccc(Cl)c(Cl)c4)C(=O)[C@@H]32)cc1	TGFb inhibitor 12.6µM, S2 tox inconclusive | TGFb confirm 2.91µM | HepG2 tox-2 inactive | CCL64 TGFb inh 29.1µM | TGFb COP inh inactive
COc1ccc(-c2n[nH]c(C)c2-c2ccc(Cl)cc2)c(O)c1	TGFb inhibitor inconclusive
Cc1c(C(=O)N2CCOc3ccc(Cl)cc3C2)sc2ncnc(NCCc3ccccn3)c12	none (no result: HepG2 tox-1, TGFb inhibitor, ATXN2 expr inh)
CC(C)(C)C(=O)CSc1n[nH]c(-c2ccccc2)n1	none (no result: S2 tox, ATXN2 expr inh)
Cc1ccc2nc(CO)[nH]c2c1	none (no result: S2 tox, ATXN2 expr inh)
COc1ccccc1NC(=O)Nc1nc(C(N)Cc2ccc(Cl)cc2)cs1 (stereo not drawn)	TGFb inhibitor inconclusive, S2 tox inconclusive, ATXN2 expr inh inconclusive
CC(C)C[C@H](NC(=O)c1nc[nH]c1C(=O)N1CCN(c2ccccc2)CC1)C(=O)OC(C)(C)C	TGFb inhibitor inconclusive | TGFb confirm inactive | HepG2 tox-2 inactive | CCL64 TGFb inh inactive | TGFb COP inh inactive
